Reference: the supplement of paper PMC10849652
The full data set covers some 7,900 targets. This sample favours those with a hit. About 0.6% of all pairs of compound and target were hits. Values without a mark were called inactive.

Tests used:
Assay in all cases: log2 fold change, soluble protein after heating vs DMSO (PISA); higher = thermal stabilisation; K562 cells, 10 uM, 30 min; active = over 0.2 and 3.5 SD of the protein, either way, in both replicates (recomputed)
[1] = compound: C#Cc1cccc(Nc2ncnc3cc(OCCOC)c(OCCOC)cc23)c1 [erlotinib]
Outline: (§1)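 K562 cells at 2×10^6 cells/mL were treated with 10 μM compound for 30 min. Aliquots were heated for 3 min across 48°C-58°C, pooled, and extracted in PBS with 0.5% NP-40 at 4°C; soluble protein was the supernatant after 21,000xg for 90 min. Soluble protein was quantified by TMTpro 16plex LC-MS/MS with channel sums equalised, and reported as log2 fold change in thermal stability against DMSO controls, with values from duplicates.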

[2] = compound: C/C(=N\NC(=O)C1=CC(=CC=C1)S(=O)(=O)N2CCOCC2)/C3=C(C=CC(=C3)Cl)O
Outline: as §1

[3] = compound: C1=CC(=C(C=C1Cl)C2=NC3=NC=CN=C3C(=N2)NC4=CC=NC=C4)F
Outline: as §1

[4] = compound: C1=CC(=CC=C1C2=NC3=C(N2)C=C(C=C3)C(=O)N)OC4=CC=C(C=C4)Cl
Outline: as §1

[5] = compound: C1=CC2=C(C=CC(=C2)/C=C\3/C(=O)NC(=NCC4=CC=CS4)S3)N=C1
Outline: as §1

[6] = compound: C1=CC2=NC=CN=C2C=C1/C=C/3\C(=O)NC(=O)S3
Outline: as §1

[7] = compound: C1=CC=C(C=C1)C2=NC(=C(N2)C3=CC=NC=C3)C4=CC(=C(C=C4)Cl)O
Outline: as §1

[8] = compound: C1=CC=C2C(=C1)C3=NNC4=CC=CC(=C43)C2=O
Outline: as §1

[9] = compound: C1CCN(C1)C(=O)NC2=CC=CC(=C2)NC3=NC=C(C(=N3)NCCC4=CN=CN4)Br
Outline: as §1

[10] = compound: C1CN(CCC1(CC2=CC=C(C=C2)Cl)N)C3=NC=NC4=C3C=CN4
Outline: as §1

Chain of UniProt Q9BZQ8 (Q9BZQ8 whole entry, looked up): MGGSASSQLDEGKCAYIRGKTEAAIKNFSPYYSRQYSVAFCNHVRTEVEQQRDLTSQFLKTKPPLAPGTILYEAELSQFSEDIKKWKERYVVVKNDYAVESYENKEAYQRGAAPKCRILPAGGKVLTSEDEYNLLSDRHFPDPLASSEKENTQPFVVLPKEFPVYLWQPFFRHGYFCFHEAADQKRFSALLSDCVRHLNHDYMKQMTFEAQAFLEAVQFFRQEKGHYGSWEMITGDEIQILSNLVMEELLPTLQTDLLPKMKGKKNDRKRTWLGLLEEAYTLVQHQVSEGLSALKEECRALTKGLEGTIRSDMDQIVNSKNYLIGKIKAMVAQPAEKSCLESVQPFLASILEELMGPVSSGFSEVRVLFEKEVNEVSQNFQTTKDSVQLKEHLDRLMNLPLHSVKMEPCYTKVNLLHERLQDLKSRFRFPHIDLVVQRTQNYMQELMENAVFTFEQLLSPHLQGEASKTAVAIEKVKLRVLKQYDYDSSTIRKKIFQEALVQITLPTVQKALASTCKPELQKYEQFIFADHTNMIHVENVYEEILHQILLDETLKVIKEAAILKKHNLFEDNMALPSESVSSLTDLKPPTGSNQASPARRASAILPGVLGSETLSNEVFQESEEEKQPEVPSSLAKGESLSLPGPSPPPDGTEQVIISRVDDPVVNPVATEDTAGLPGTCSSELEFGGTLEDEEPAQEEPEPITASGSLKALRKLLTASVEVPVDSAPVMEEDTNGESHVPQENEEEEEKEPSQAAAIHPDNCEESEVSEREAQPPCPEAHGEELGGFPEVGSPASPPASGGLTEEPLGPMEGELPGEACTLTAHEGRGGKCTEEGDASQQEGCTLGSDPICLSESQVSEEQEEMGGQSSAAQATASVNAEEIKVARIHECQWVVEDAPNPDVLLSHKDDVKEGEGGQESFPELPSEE
Chain of UniProt Q9BUK6 (Q9BUK6 whole entry, looked up): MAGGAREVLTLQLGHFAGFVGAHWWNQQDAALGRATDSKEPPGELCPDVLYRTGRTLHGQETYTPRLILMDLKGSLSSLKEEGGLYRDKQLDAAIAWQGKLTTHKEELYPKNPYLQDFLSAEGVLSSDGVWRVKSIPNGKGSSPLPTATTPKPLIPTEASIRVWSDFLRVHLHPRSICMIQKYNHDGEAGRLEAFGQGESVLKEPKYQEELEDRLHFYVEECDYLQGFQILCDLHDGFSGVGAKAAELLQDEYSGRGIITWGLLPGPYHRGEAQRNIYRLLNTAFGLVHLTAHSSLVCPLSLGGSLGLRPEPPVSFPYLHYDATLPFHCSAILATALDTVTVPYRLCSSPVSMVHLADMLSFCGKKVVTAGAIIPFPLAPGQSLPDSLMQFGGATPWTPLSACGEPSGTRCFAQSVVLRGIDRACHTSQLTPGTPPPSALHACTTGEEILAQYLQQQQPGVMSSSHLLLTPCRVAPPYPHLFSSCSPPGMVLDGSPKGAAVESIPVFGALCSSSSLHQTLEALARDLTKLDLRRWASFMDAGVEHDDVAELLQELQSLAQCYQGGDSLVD
Chain of UniProt P84157 (P84157 whole entry, looked up): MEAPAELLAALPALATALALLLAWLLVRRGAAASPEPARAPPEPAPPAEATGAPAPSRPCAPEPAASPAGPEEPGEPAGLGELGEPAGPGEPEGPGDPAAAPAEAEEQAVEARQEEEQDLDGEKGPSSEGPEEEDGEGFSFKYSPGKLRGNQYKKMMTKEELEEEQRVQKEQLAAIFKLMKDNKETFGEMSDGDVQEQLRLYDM
Chain of UniProt Q15014 (Q15014 whole entry, looked up): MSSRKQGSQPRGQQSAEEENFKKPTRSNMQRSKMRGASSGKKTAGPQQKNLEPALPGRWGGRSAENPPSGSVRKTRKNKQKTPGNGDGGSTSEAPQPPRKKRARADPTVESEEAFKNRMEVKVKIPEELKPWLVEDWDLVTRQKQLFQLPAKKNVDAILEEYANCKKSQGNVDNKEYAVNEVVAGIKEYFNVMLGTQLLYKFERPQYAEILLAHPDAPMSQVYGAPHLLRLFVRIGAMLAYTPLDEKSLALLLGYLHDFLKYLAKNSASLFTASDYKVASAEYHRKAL
Chain of UniProt O95747 (O95747 whole entry, looked up): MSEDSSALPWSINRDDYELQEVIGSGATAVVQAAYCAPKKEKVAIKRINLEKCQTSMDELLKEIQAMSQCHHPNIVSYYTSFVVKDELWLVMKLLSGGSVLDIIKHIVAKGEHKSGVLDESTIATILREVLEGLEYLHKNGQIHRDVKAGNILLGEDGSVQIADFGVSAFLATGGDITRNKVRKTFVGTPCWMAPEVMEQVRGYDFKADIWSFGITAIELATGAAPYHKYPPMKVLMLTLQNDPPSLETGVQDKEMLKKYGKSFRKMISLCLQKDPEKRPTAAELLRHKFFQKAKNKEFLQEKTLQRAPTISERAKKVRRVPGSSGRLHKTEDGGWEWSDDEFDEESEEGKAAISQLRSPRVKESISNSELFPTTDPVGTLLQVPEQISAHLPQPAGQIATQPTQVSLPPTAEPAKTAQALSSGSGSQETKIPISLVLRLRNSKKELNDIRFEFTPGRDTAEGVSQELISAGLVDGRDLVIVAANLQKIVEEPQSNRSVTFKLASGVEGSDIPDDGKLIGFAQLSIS
Chain of UniProt Q92621 (Q92621 whole entry, looked up): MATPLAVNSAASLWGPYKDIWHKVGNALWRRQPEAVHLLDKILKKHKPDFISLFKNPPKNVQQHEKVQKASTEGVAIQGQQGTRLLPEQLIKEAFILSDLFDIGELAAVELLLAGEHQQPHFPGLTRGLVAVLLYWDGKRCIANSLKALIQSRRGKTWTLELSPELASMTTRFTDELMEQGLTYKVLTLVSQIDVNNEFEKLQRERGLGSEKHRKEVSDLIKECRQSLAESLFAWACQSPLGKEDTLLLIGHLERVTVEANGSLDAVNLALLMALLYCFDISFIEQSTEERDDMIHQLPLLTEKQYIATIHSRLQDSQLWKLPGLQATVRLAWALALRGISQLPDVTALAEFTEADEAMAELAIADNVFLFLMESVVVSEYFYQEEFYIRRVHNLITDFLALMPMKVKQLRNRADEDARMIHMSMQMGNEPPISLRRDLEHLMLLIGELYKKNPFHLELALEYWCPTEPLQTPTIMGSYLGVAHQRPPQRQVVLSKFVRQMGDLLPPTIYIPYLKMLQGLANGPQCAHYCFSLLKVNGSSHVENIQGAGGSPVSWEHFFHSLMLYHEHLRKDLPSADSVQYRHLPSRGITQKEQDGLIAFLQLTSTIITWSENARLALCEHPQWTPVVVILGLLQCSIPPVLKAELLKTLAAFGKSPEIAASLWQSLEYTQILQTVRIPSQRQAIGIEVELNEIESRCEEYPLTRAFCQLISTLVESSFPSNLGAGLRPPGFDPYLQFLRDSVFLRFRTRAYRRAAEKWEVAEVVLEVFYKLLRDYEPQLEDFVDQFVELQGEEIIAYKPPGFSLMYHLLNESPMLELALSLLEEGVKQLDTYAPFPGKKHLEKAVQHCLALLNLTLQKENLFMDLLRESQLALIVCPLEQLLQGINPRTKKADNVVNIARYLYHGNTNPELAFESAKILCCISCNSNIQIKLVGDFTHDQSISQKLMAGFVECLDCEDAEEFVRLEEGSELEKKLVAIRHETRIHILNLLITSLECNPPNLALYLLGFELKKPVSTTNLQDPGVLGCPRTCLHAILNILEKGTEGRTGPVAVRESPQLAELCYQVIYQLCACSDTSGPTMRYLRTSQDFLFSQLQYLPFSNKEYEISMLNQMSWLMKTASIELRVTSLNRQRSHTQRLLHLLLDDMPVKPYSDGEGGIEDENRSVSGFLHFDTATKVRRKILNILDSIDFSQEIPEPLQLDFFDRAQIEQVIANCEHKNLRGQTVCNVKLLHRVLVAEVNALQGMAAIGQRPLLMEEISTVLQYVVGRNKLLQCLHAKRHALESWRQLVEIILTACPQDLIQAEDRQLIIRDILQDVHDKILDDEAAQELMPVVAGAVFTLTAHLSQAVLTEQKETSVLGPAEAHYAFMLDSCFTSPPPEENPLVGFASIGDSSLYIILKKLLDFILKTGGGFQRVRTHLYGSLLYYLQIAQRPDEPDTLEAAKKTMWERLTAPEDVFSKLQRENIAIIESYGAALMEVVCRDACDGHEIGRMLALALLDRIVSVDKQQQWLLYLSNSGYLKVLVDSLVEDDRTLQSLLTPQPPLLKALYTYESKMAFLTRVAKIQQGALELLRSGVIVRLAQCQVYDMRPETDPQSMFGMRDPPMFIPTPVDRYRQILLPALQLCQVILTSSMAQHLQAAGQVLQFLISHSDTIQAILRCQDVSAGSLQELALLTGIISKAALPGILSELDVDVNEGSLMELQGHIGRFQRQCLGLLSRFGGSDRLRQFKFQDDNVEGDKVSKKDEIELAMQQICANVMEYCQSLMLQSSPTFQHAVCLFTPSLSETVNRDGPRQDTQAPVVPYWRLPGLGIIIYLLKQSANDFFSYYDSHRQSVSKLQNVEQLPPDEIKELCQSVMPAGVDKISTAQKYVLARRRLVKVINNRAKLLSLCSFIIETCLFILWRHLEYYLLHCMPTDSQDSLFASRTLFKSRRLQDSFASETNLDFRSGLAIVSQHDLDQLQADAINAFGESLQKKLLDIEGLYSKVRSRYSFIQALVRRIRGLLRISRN
Chain of UniProt Q96DE0 (Q96DE0 whole entry, looked up): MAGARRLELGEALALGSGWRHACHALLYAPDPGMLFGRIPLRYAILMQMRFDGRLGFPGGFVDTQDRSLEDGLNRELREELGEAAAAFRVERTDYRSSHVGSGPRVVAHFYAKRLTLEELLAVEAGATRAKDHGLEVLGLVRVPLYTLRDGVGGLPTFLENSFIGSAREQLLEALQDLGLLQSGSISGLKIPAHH
Chain of UniProt Q9BRA0 (Q9BRA0 whole entry, looked up): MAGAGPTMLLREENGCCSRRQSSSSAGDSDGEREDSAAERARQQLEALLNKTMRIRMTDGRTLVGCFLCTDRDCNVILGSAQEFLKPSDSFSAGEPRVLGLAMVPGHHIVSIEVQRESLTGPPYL

Target | log2 fold change [1] | log2 fold change [2] | log2 fold change [3] | log2 fold change [4] | log2 fold change [5] | log2 fold change [6] | log2 fold change [7] | log2 fold change [8] | log2 fold change [9] | log2 fold change [10]
NSUN2 (UniProt Q08J23) | -0.017 | 0.137 | -0.002 | 0.038 | -0.018 | 0.006 | -0.052 | -0.112 | -0.067 | 0.064
MON1B (UniProt Q7L1V2) | 0.016 | 0.04 | -0.021 | 0.023 | 0.089 | -0.01 | 0.066 | -0.004 | -0.005 | -0.006
NIPSNAP2 (UniProt O75323) | 0.024 | 0.065 | 0.076 | 0.106 | 0.044 | -0.079 | 0.071 | 0.041 | 0.01 | 0.007
NAA38 isoform 2 (UniProt Q9BRA0) | 0.139 | 0.083 | 0.092 | -0.003 | 0.034 | 0.015 | 0.044 | -0.016 | -0.009 | 0.082
NDUFA9 (UniProt Q16795) | -0.031 | 0.035 | 0.059 | 0.03 | 0.031 | -0.016 | 0.025 | 0.047 | 0.005 | 0.024
MRPL46 (UniProt Q9H2W6) | -0.025 | -0.008 | 0 | 0.011 | -0.054 | -0.001 | 0.046 | 0.164 | -0.031 | -0.075
NUP85 (UniProt Q9BW27) | 0.046 | 0.08 | 0.037 | 0.036 | 0 | 0.028 | -0.012 | -0.066 | -0.051 | 0.008
PAFAH1B2 (UniProt P68402) | 0.195 | -0.088 | 0.134 | -0.016 | -0.036 | -0.034 | 0.068 | 0.027 | 0.128 | 0.047
NMNAT1 (UniProt Q9HAN9) | 0.033 | -0.145 | -0.302 | -0.111 | -0.032 | 0.03 | -0.102 | -0.008 | 0.157 | -0.046
NNT (UniProt Q13423) | -0.008 | 0.051 | 0.089 | -0.012 | 0.044 | 0.01 | 0.005 | -0.005 | -0.001 | 0.043
MRPS15 (UniProt P82914) | -0.061 | -0.201 | -0.119 | 0.089 | 0.069 | 0.064 | 0.021 | 0.106 | -0.045 | -0.108
MRPS2 (UniProt Q9Y399) | 0.004 | -0.064 | -0.083 | 0.052 | 0.093 | 0.01 | 0.083 | -0.033 | -0.01 | -0.112
MORF4L2 (UniProt Q15014) | -0.114 | -0.056 | -0.181 | 0.02 | -0.03 | 0.002 | -0.108 | -0.039 | -0.108 | -0.051
NA, A0A0B4J2A0 | -0.037 | 0.07 | 0.065 | -0.009 | 0.037 | 0.038 | 0.108 | 0.026 | -0.055 | -0.007
NGLY1 (UniProt Q96IV0) | 0.035 | -0.06 | -0.036 | -0.014 | 0.17 | 0.023 | -0.001 | 0.045 | -0.023 | -0.024
NUDT16 (UniProt Q96DE0) | 0.081 | 0 | 0.111 | 0.01 | -0.034 | -0.004 | 0.014 | 0.026 | -0.085 | 0.081
OTULIN (UniProt Q96BN8) | -0.023 | 0.054 | 0.091 | -0.143 | 0.066 | 0.06 | -0.027 | 0.039 | -0.042 | -0.086
OGFR (UniProt Q9NZT2) | 0.009 | 0.207 | -0.011 | 0.107 | 0.131 | -0.157 | 0.027 | -0.085 | 0.028 | -0.132
NUMA1 (UniProt Q14980) | -0.03 | -0.006 | -0.109 | 0.017 | 0.02 | 0.019 | 0.031 | -0.054 | -0.055 | -0.211
NMT1 (UniProt P30419) | -0.002 | 0.001 | 0.039 | -0.009 | -0.01 | 0.07 | -0.002 | 0.05 | 0.036 | -0.363 (active)
OXSR1 (UniProt O95747) | 0.042 | 0.091 | -0.024 | -0.056 | 0.106 | 0.004 | 0.039 | 0.054 | -0.008 | 0.007
MSTO1 (UniProt Q9BUK6) | 0.031 | 0.06 | 0.075 | -0.044 | -0.003 | 0.007 | 0.038 | 0.043 | 0.011 | -0.041
NFATC2IP (UniProt Q8NCF5) | -0.051 | 0.131 | -0.034 | 0.014 | 0.018 | 0.085 | -0.029 | -0.014 | -0.117 | 0.061
NUP205 (UniProt Q92621) | 0.047 | 0.131 | -0.1 | -0.031 | 0.068 | 0 | 0.016 | -0.146 | -0.063 | -0.017
MRPS10 (UniProt P82664) | -0.036 | -0.089 | -0.103 | 0.048 | 0.102 | 0.023 | -0.037 | 0.04 | 0.001 | -0.012
NFYC (UniProt Q13952) | 0.014 | 0.004 | 0.016 | -0.006 | 0.059 | 0.007 | 0.007 | 0.01 | -0.034 | -0.042
MXRA7 (UniProt P84157) | -0.052 | -0.109 | -0.083 | 0.047 | -0.067 | 0.018 | -0.033 | 0.037 | -0.038 | 0.013
MUL1 (UniProt Q969V5) | 0.015 | 0.038 | 0.073 | -0.004 | 0.026 | 0.069 | 0.095 | 0.034 | -0.025 | 0.005
NIBAN1 (UniProt Q9BZQ8) | 0.014 | 0.103 | -0.022 | 0.017 | 0.058 | -0.009 | -0.005 | -0.047 | -0.017 | -0.06
NEDD4 isoform 4 (UniProt P46934) | -0.024 | 0.067 | 0.048 | -0.011 | 0.052 | 0.066 | 0.048 | -0.001 | 0.003 | -0.053
